From PubChem BioAssay (NCI)
Compounds without any hit were thinned out: in the full panel of roughly 83,000, 20% have a hit.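 Single-dose data. Exposure time 48 hours. Values below 10 considered active.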 Activity calls are given as the source filed them.

Columns and labels:
Assay in all cases: NCI-60 one-dose screen, 48 h (100 = growth as untreated, 0 = no growth, -100 = all killed)
Details in all cases: 10 µM unless noted
[1] = tested on: SR leukemia
[2] = tested on: RPMI-8226 leukemia
[3] = tested on: OVCAR-8 ovarian
[4] = tested on: OVCAR-5 ovarian
[5] = tested on: OVCAR-4 ovarian
[6] = tested on: SK-OV-3 ovarian
[7] = tested on: IGROV1 ovarian
[8] = tested on: OVCAR-3 ovarian
[9] = tested on: HS 578T breast
[10] = tested on: NCI/ADR-RES ovarian
[11] = tested on: T-47D breast
[12] = tested on: BT-549 breast
[13] = tested on: MDA-MB-435 melanoma
[14] = tested on: SW-620 colon
[15] = tested on: MCF7 breast
[16] = tested on: HCT-116 colon
[17] = tested on: HCC-2998 colon
[18] = tested on: KM12 colon

Measured: growth

Cc1noc(C)c1-c1cc(O)cc(C(O)c2ccccc2)c1 (centres undefined)
inactive: [1] 27.1% | [2] 14.9% | [3] 38.6% | [4] 73.3% | [5] 32.5% | [6] 43.7% | [7] 46% | [8] 46.7% | [9] 33.7% | [10] 59.2% | [11] 47.1% | [12] 64.7% | [13] 43.9% | [14] 72.1% | [15] 20.9% | [16] 58.1% | [17] 62.2% | [18] 53.1%

CC(=O)Oc1cc2cnc3c4cc(OC(C)=O)c(OC(C)=O)cc4ccc3c2cc1OC(C)=O
inactive: [2] 12.8% | [4] 54.6% | [6] 26.9% | [9] 28.1% | [10] 13.3% | [11] 14.7% | [12] 26.8% | [13] 23.3% | [14] 24.8% | [17] 45.7% | [18] 22.8%
active: [1] -8.28% | [3] -22.1% | [5] -4.13% | [7] -12.8% | [8] -3.27% | [15] 6.96% | [16] 5.17%

Cn1cc(-c2csc(-c3cn(C)c4ncccc34)n2)c2ccccc21
active: [1] 9.51% | [8] -4.76% | [13] -40.1%
inactive: [2] 22.4% | [3] 30.2% | [4] 64.6% | [5] 71.6% | [6] 36.6% | [7] 42.8% | [9] 46% | [10] 22.8% | [11] 31.8% | [12] 22% | [14] 20.7% | [15] 13% | [16] 20.5% | [17] 37.6% | [18] 23.1%

C=C1CC2(OC1=O)C(=O)Nc1ccccc12 (centres undefined)
inactive: [2] 24.4% | [3] 89.4% | [4] 66% | [5] 37.3% | [6] 115% | [7] 63% | [9] 83.1% | [10] 66.5% | [11] 37.3% | [12] 75.3% | [13] 49.7% | [15] 16.4% | [16] 31.4% | [17] 90.1% | [18] 97.3%
active: [1] 5.16% | [8] 6.75% | [14] 4%

Cn1c2ccccc2c2c3c(c4c5ccccc5[nH]c4c21)C(=O)N(N)C3=O
active: [1] 5.54%
inactive: [2] 57.2% | [3] 66.7% | [4] 89.3% | [5] 73% | [6] 74% | [7] 72.7% | [8] 69.6% | [9] 79.5% | [10] 71.6% | [11] 30.9% | [12] 46.6% | [13] 57.9% | [14] 44.7% | [15] 23.9% | [16] 40.7% | [17] 74.4% | [18] 62.8%

COc1ccc(CN2C(=O)/C(=C\c3cc(OC)c(OC)c(OC)c3)c3cc(OC)ccc32)cc1
inactive: [4] 15% | [5] 27.2% | [12] 27.1% | [17] 74.1%
active: [1] -31.1% | [2] -35.9% | [3] -43.2% | [6] 7.88% | [7] -9.32% | [8] -10.8% | [9] 9.55% | [10] 6.96% | [11] -0.59% | [13] -0.0336% | [14] -64.1% | [15] 7.67% | [16] -79.6% | [18] -86%

COCCOC(=O)C1=C(C)NC(=S)NC1c1ccc2c(c1)OCO2 (centres undefined)
inactive: [1] 95.5% | [2] 105% | [3] 102% | [4] 109% | [5] 103% | [6] 103% | [7] 105% | [8] 111% | [9] 104% | [10] 103% | [11] 94.8% | [12] 109% | [13] 104% | [14] 106% | [15] 89.6% | [16] 103% | [17] 109% | [18] 100%

COc1ccc2nc3cc(Cl)ccc3c(NCCNCC(O)CO)c2c1 (centres undefined)
inactive: [2] 20.6% | [3] 23.3% | [4] 30.7% | [5] 30.5% | [6] 32.4% | [7] 19.8% | [8] 26.2% | [9] 49.6% | [10] 87.7% | [11] 21.7% | [12] 44.3% | [13] 28.3% | [14] 15.2% | [17] 44.8% | [18] 20.7%
active: [1] 6.64% | [15] 9.17% | [16] 9.6%
